Key:
Assay in all cases: growth AUC relative to DMSO control (median of replicates) (fraction); higher = more growth (less inhibition), active = hit call of the paper
Details in all cases: 20 µM; 24 h;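 active = AUC reduced over 20% with Padj below 0.05 in at least 2 of 3 replicates; inactive = otherwise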
[1] = tested on: Coprococcus comes
In short: (§1)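 In round-bottom 96-well plates sealed with pierced gas-permeable seals, gut bacterial monocultures in mGAM were grown anaerobically at 37 °C from OD600 0.05 with 20 µM compound (1% DMSO). OD600 readings were taken hourly for 24 h, and the minimum OD was set to 0. Area under the growth curve was then normalised to the plate median of solvent-only wells, or to row and column medians on the industrial chemical plate. The value given is the median of three biological replicates grown on separate days.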

[2] = tested on: Escherichia coli ED1a
In short: as §1

[3] = tested on: Escherichia coli IAI1
In short: as §1

[4] = tested on: Eubacterium rectale
In short: as §1

[5] = tested on: Fusobacterium nucleatum subsp. animalis
In short: as §1

[6] = tested on: Lactobacillus gasseri
In short: as §1

[7] = tested on: Lactobacillus paracasei
In short: as §1

[8] = tested on: Odoribacter splanchnicus
In short: as §1

[9] = tested on: Parabacteroides distasonis
In short: as §1

[10] = tested on: Parabacteroides merdae
In short: as §1

[11] = tested on: Roseburia intestinalis
In short: as §1

[12] = tested on: Streptococcus salivarius
In short: as §1

Measured: growth AUC

COP(N)(=S)Oc1ccccc1C(=O)OC(C)C (centres undefined)
inactive: [1] 1.03 | [2] 0.969 | [3] 0.982 | [4] 1.04 | [5] 0.97 | [6] 0.906 | [7] 0.944 | [8] 0.898 | [9] 0.877 | [10] 0.986 | [11] 1.07 | [12] 0.991

CON(C)C(=O)Nc1ccc(Br)c(Cl)c1
inactive: [1] 1.03 | [2] 0.958 | [3] 1.04 | [4] 0.867 | [5] 0.886 | [6] 1.13 | [7] 0.989 | [8] 0.998 | [9] 1.01 | [10] 0.967 | [11] 0.957 | [12] 0.956

CCOP(=S)(OCC)Oc1cc(-c2ccccc2)on1
inactive: [1] 1.03 | [2] 0.993 | [3] 0.993 | [4] 1.05 | [5] 0.973 | [6] 0.886 | [7] 0.964 | [8] 1.01 | [9] 0.854 | [10] 1 | [11] 0.993 | [12] 0.995

CNC(=O)O/N=C/C(C)(C)SC
inactive: [1] 1.01 | [2] 1.01 | [3] 1.03 | [4] 0.966 | [5] 0.939 | [6] 1.12 | [7] 0.99 | [8] 1 | [9] 1.03 | [10] 0.961 | [11] 1.03 | [12] 1.06

CC(C)=NOCCOC(=O)[C@@H](C)Oc1ccc(Oc2cnc3cc(Cl)ccc3n2)cc1
inactive: [1] 0.94 | [2] 1.01 | [3] 1.01 | [4] 0.957 | [5] 0.864 | [6] 1.04 | [7] 0.974 | [8] 0.931 | [9] 0.983 | [10] 0.955 | [11] 1.05 | [12] 0.966

O=c1oc2ccccc2c(O)c1C1CCCc2ccccc21 (centres undefined)
inactive: [1] 0.966 | [2] 1.04 | [3] 1.04 | [4] 1.08 | [5] 1.05 | [6] 1 | [7] 0.894 | [8] 0.959 | [9] 0.805 | [10] 0.994 | [11] 1 | [12] 1.01

CC1CCCCC1NC(=O)Nc1ccccc1 (mixture of isomers)
inactive: [1] 0.989 | [2] 0.995 | [3] 0.972 | [4] 0.942 | [5] 0.999 | [6] 1.01 | [7] 0.926 | [8] 1.01 | [9] 0.982 | [10] 0.986 | [11] 0.985 | [12] 1.02

CCc1nn(C)c(C(=O)NCc2ccc(Oc3ccc(C)cc3)cc2)c1Cl
inactive: [1] 0.959 | [2] 0.986 | [3] 0.997 | [4] 0.96 | [5] 0.952 | [6] 1.1 | [7] 0.942 | [8] 0.896 | [9] 0.947 | [10] 0.975 | [11] 0.924 | [12] 0.986

COc1cc(OC)nc(NC(=O)NS(=O)(=O)c2ncccc2C(F)(F)F)n1
inactive: [1] 1.02 | [2] 0.985 | [3] 0.998 | [4] 1.09 | [5] 1.04 | [6] 1.02 | [7] 0.986 | [8] 1.09 | [9] 1.05 | [10] 1.04 | [11] 1 | [12] 1.01

C#CCN1CC(=O)N(COC(=O)C2C(C=C(C)C)C2(C)C)C1=O (mixture of isomers)
inactive: [1] 0.982 | [2] 0.991 | [3] 0.968 | [4] 0.805 | [5] 0.945 | [6] 0.994 | [7] 0.997 | [8] 0.958 | [9] 0.996 | [10] 0.927 | [11] 1.04 | [12] 0.943

CS(=O)(=O)c1ccc(C(=O)C2C(=O)CCCC2=O)c(Cl)c1
inactive: [1] 0.974 | [2] 1.01 | [3] 1.03 | [4] 0.916 | [5] 1.05 | [6] 1.09 | [7] 1.03 | [8] 1.04 | [9] 1.04 | [10] 1.01 | [11] 1.04 | [12] 0.994

O=P(OCCCl)(OCCCl)OCCCl
inactive: [1] 0.916 | [2] 0.98 | [3] 0.963 | [4] 0.89 | [5] 0.88 | [6] 0.98 | [7] 1.09 | [8] 0.868 | [9] 0.989 | [10] 0.921 | [11] 0.928 | [12] 1.03

Reference: the supplement of paper PMC12669032
